According to PubChem BioAssay (NCI):
Compounds without any hit were thinned out: in the full panel of roughly 79,000, 15% have a hit. Cut-off read from the data, not from the text of the source: active = growth inhibition above about 70%; inactive = the rest.

Legend:
[1] = NCI Yeast Anticancer Drug Screen. Data for the rad50 strain (AID 155);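 note: 0% = growth of vehicle-only cultures of the same strain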; details: S. cerevisiae rad50 strain growth inhibition; at 50.0 µM; hits give high values
Procedure, shortened: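 Cells are treated with compound, grown, and their growth is then scored against vehicle-only cultures of the same repair-deficient yeast strain.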

[2] = NCI Yeast Anticancer Drug Screen. Data for the mec2-1 strain (AID 157); details: S. cerevisiae mec2-1 strain, at 50.0 µM, hits give high values
Procedure, shortened: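 Each compound was tested on mec2-1 yeast, a strain altered in DNA damage repair or cell cycle control. Growth inhibition is reported relative to vehicle.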

[3] = NCI Yeast Anticancer Drug Screen. Data for the sgs1 mgt1 strain (AID 161);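 note: 0% = growth of cultures given vehicle only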; details: S. cerevisiae sgs1 mgt1 strain, at 50.0 µM, hits give high values
Procedure, shortened: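 Genetically altered yeast, compound exposure, growth inhibition relative to vehicle.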

[4] = NCI Yeast Anticancer Drug Screen. Data for the cln2 rad14 strain (AID 165);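 note: 0% = growth equal to vehicle treated cultures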; details: S. cerevisiae cln2 rad14 strain, at 50.0 µM, hits give high values
Procedure, shortened: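 Test compounds were added to cln2 rad14 yeast cultures; inhibition of growth was then determined by comparison with vehicle treatment.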

[5] = NCI Yeast Anticancer Drug Screen. Data for the bub3 strain (AID 167); details: S. cerevisiae bub3 mutant strain, at 50.0 µM, hits give high values
Procedure, shortened: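 Part of a panel of yeast mutants defective in DNA damage repair or cell cycle regulation. Each strain is grown with compound, and inhibition is calculated relative to solvent-treated cultures.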

[6] = NCI Yeast Anticancer Drug Screen. Data for the mlh1 rad18 strain (AID 175); details: S. cerevisiae mlh1 rad18 strain growth inhibition; at 50.0 µM; hits give high values
Procedure, shortened: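 Inhibition values reflect reduced growth of mutant yeast versus vehicle-treated controls following compound exposure; the mutations affect DNA damage repair.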

Measured: growth inhibition

O=c1cc(-c2cccs2)ss1
inactive: [1] 18.4% | [2] 5.25% | [3] -0.65% | [4] -34.6% | [5] 13.8% | [6] 25%

CC12CCCC(C(=O)O)(C1)[C@H](C(C)(C)C(=O)O)CC2 (stereo partly drawn)
inactive: [1] -29.5% | [2] -40.9% | [3] -15.7% | [4] 8.75% | [5] -4.2% | [6] -10.8%

CNCCNc1ncc([N+](=O)[O-])s1
inactive: [1] -3.25% | [2] -9.1% | [3] -37.6% | [4] -25.1% | [5] -43% | [6] -32.5%

CN(C)CCNC(=O)c1cccc2c(Nc3ccc(S(N)(=O)=O)cc3)c3ccccc3nc12
inactive: [1] -43.7% | [2] 4% | [3] -43.1% | [4] 17.9% | [5] -23.6% | [6] 11.1%

CN(C)/C=N/NC(=O)c1ccccc1N
inactive: [1] -15% | [2] -15.7% | [3] -6.75% | [4] -11.6% | [5] 2.15% | [6] 0.55%

N#CNS(=O)(=O)c1ccccc1
inactive: [1] 8.3% | [2] -5.6% | [3] 22.6% | [4] 14% | [5] 12.2% | [6] 17.6%

O=S(NOCc1ccccc1)c1ccccc1 (stereo not drawn)
inactive: [1] 13.3% | [2] 24.2% | [3] 3.95% | [4] -31.8% | [5] -6% | [6] 9.75%

CC1CCOC2(CCCCC2)O1 (stereo not drawn)
inactive: [1] -12.6% | [2] -7.15% | [3] -8.85% | [4] -32.9% | [5] -2.65% | [6] 16.2%

COc1cc(=O)cc2n(-c3cc(OC)c(O)c(OC)c3)c3ccccc3nc1-2
inactive: [1] 23.6% | [2] 0.1% | [3] 5.95% | [4] 6% | [5] -8.3% | [6] 23.5%

O=c1oc2ccccc2c(=O)n1O
inactive: [1] 65.8% | [2] 10.3% | [3] 10.1% | [4] 9.4% | [5] 30.1% | [6] 43.1%

O=C1CCCc2ccc3c(c21)CC1(Cc2ccccc2C1)C3
inactive: [1] -7.05% | [2] -40.2% | [3] 8.65% | [4] -6% | [5] 4.05% | [6] -5.8%

CCCCOCCOCC(C)O (stereo not drawn)
inactive: [1] 14.9% | [2] 10.2% | [3] 37.2% | [4] -24.4% | [5] -8.4% | [6] 2.05%

O=C1NNCc2c1sc1ccccc21
inactive: [1] 0.25% | [2] -4.15% | [3] -17.4% | [4] -41.3% | [5] -11.7% | [6] 4.6%

COc1ccc(C(O)C(=O)c2nc3ccc([N+](=O)[O-])cc3[nH]c2=O)cc1 (stereo not drawn)
inactive: [1] -16.5% | [2] -49.5% | [3] -29.5% | [4] -22.1% | [5] -36.5% | [6] -5.2%

O=[N+]([O-])c1cc(C(F)(F)F)ccc1S(=O)(=O)c1ccccc1
inactive: [1] 40.4% | [2] 8.5% | [3] 8.7% | [4] 13.7% | [5] 14.1% | [6] 17.6%

CC(=O)OCC1OC(n2ccc(=O)[nH]c2=O)CC1N=[N+]=[N-] (stereo not drawn)
inactive: [1] -25.1% | [2] 8.7% | [3] 1.05% | [4] -48.3% | [5] 13.3% | [6] 0.35%

CC1(C)O[C@H]2Cn3c(c(C#N)c4ccccc43)[C@H]2O1
inactive: [1] 11.2% | [2] -38.4% | [3] 15.8% | [4] -11.1% | [5] 42.1% | [6] -21.2%

O=CNc1ccc(F)c(F)c1
inactive: [1] -16.8% | [2] -16.4% | [3] -6.95% | [4] -5.35% | [5] -7.2% | [6] -10.1%

CC(C)(C)OC(=O)NCCc1ccc(N)cc1
inactive: [1] -18.1% | [2] -5.55% | [3] 22.9% | [4] -0.7% | [5] 8.05% | [6] -10.2%

CC1CC(=O)C(CC(=O)O)[C@H]1C(C(=O)C(=O)Nc1cc(Cl)ccc1Cl)[N+](=O)[O-] (stereo partly drawn)
inactive: [1] 1.45% | [2] -11.3% | [3] -10.1% | [4] 14.7% | [5] -13.3% | [6] -2%

Nc1nnc(-c2ccccc2O)o1
inactive: [1] 36.3% | [2] 4.25% | [3] 23.7% | [4] 33.1% | [5] 21.4% | [6] 32.2%

Fc1c(F)c(F)c(-c2nnc(-c3c(F)c(F)c(F)c(F)c3F)o2)c(F)c1F
inactive: [1] -2.45% | [2] 2.75% | [3] -8.75% | [4] -56.8% | [5] 9.3% | [6] 4.25%

C=C(CC)C(=O)c1ccc(OCC(=O)O)c(Cl)c1Cl
inactive: [1] 14.7% | [2] -15.9% | [3] 16.6% | [4] 16.1% | [5] 19.8% | [6] -8.35%

NC(=O)C(Cc1ccccc1)c1ccccc1 (stereo not drawn)
inactive: [1] -12.2% | [2] -15.2% | [3] -7.55% | [4] -23% | [5] -16.6% | [6] 18.4%

CCC(CC)C(=O)OCCc1ccccc1
inactive: [1] 5% | [2] 3.05% | [3] -2.35% | [4] -6.3% | [5] 9.9% | [6] 0.75%

NCCSSC/C=C\CSSCCN
inactive: [1] 2.65% | [2] 1.5% | [3] -24.1% | [4] 16.2% | [5] -15.8% | [6] -12.9%

CC(=O)NNc1ncc(C(=O)/C=C/c2ccccc2C)s1
inactive: [1] 31.1% | [2] 16.1% | [3] 12.5% | [4] 29.1% | [5] 22.3% | [6] 36.6%

COc1cc(C(O)C2(c3ccc(O)c(OC)c3)NC(=O)NC2=O)ccc1O (stereo not drawn)
inactive: [1] -22.2% | [2] 16.3% | [3] -9.35% | [4] -16.9% | [5] 35.2% | [6] -14.3%

COC(=O)NC(C(F)(F)F)(C(F)(F)F)P1(=O)OCCCO1
inactive: [1] 54.5% | [2] 59.9% | [3] 26.3% | [4] 43% | [5] 54% | [6] 37.6%

O=C1CCCNc2c(Br)cc(Br)cc21
inactive: [1] 49.2% | [2] 24.7% | [3] 14.2% | [4] 8.6% | [5] 46.5% | [6] 14.8%

Cc1cccc(C)c1/[N+]([O-])=C/c1cccc([N+](=O)[O-])c1
inactive: [1] -1.8% | [2] -31.1% | [3] -3.3% | [4] -29.4% | [5] 10% | [6] -2.25%

C[S+](C)N(c1ccccc1)C(C)(C)C
inactive: [1] -10.1% | [2] -8.2% | [3] -0.45% | [4] -17.4% | [5] -22.7% | [6] -6.1%

O=c1cc(NCc2cccc3ccccc23)[nH]c(=O)[nH]1
inactive: [1] 4.45% | [2] 24.1% | [3] -5.25% | [4] -10.1% | [5] -0.75% | [6] -7.1%

COc1ccc2nccc(Cl)c2c1
inactive: [1] 12.2% | [2] 12.3% | [3] 1.6% | [4] -6.55% | [5] 15.2% | [6] 6.45%

CCCCCCCN(CCCCCCC)CC(O)c1cc2ccccc2c2cc(Br)ccc12 (stereo not drawn)
inactive: [1] -52.9% | [2] -33% | [3] -41% | [4] -25% | [5] -69.1% | [6] -109%

O=C1C(Cl)C(c2cccc(O)c2)N1n1cnc2ccccc2c1=O (stereo not drawn)
inactive: [1] -25.1% | [2] -4.15% | [3] -7.5% | [4] -8% | [5] -19.4% | [6] -0.95%

CSc1ccc(C(=O)c2ccc(SC)cc2)cc1
inactive: [1] 5.65% | [2] 15.8% | [3] 16.2% | [4] -12.8% | [5] -4.25% | [6] -17.2%

CCOc1ccccc1NC(=O)C(=O)CC(=O)c1sc(Nc2nnc(-c3ccc(Cl)c(Cl)c3)o2)nc1C
inactive: [1] 20.5% | [2] -11.6% | [3] 21.1% | [4] 21.4% | [5] 31.4% | [6] 17.8%
